Source: PubChem
Hits are enriched below; roughly 5.7% of the tested compounds scored in any of these assays.
AHR act: activators of human aryl hydrocarbon receptor | P35869 | AHR-responsive luciferase reporter cells, luminescence | activation, % at 5 µM | 2.5% of 320,000 active | AID 2796; in the data active means activation above about 47%;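 further: 0% = vehicle wells and 100% = reference agonist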
ssDAF12 agonist: S. stercoralis DAF-12 activation, primary screen; HEK293 ssDAF-12/GRIP1 lit1-tk-luc reporter, luminescence; % of 3 µM dafachronic acid response; activation, % at 6.8 µM; 1% of 370,000 active;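 active means activation above the mean over all tested compounds plus 3 SD, cut at about 0.9% in these data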;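 further: 0% = DMSO-only wells and 100% = 3 µM delta7-dafachronic acid wells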
hcDAF12 agonist: activators of H. contortus DAF-12 nuclear receptor | HEK293 hcDAF-12 lit1-tk-luc reporter, luminescence; 0% DMSO, 100% Δ7-dafachronic acid | activation, % at 6.8 µM | 1.4% of 370,000 active | AID 652067;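 active means activation above the mean of all tested compounds plus 3 SD, cut at about 5.5% in these data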;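 further: 100% = response to 3 µM Δ7-dafachronic acid high control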
DAX1 inh-1: blocks DAX1 repression of SF-1 activated StAR promoter. AID 652010. inhibition, % at 6.8 µM. HEK293T StAR-luciferase reporter, SF-1/DAX-1 repression relief. 1.1% of 370,000 active;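 active means inhibition above the mean over all tested compounds plus 3 SD, cut at about 3.6% in these data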;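 further: 0% = DAX-1 cells with DMSO and 100% = cells lacking DAX-1 with DMSO; higher inhibition means more luminescence from relief of DAX-1 repression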
hgDAF12 agonist: hgDAF-12 agonism, primary luciferase screen; 1.8% of 370,000 active; HEK293 GAL4-hgDAF12 UAS-luciferase reporter, agonist luminescence; normalized to butyrate control; activation, % at 6.8 µM;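 active means activation above a cutoff set at the mean of all screened compounds plus 3 SD, cut at about 10% in these data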;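 further: 0% = DMSO wells and 100% = sodium butyrate wells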
DAX1 inh-2: inhibitors of human orphan nuclear receptor DAX1 (NR0B1) | HEK293 Gal4-DAX1 luciferase reporter, luminescence | inhibition, % at 6.75 µM | 0.99% of 340,000 active | AID 504766;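 active means inhibition above the mean over all tested compounds plus 3 SD, cut at about 4.2% in these data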;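 further: 0% = DAX1-transfected cells with DMSO and 100% = empty-vector control cells with DMSO; inhibition shows as a rise in luminescence from relieved DAX1 repression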
Target sequence (P51843 207-470 limits assumed): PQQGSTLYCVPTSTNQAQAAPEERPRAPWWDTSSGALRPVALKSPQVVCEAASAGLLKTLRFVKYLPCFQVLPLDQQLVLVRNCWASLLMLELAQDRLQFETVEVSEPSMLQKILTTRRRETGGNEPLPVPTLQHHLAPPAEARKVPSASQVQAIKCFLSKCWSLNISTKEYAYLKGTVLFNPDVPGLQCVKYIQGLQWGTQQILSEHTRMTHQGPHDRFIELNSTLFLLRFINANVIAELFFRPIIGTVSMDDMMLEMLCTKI
hgDAF12 ag: confirmation of H. glycines DAF-12 agonists; shares compounds with hgDAF12 agonist; HEK293 GAL4-hgDAF12 luciferase reporter, agonist mode; percent of butyrate response; activation, % at 6.8 µM; 80% of 3,300 active; AID 743050;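 active means mean activation over triplicate wells above the hit cutoff derived from the earlier primary screen, cut at about 11% in these data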;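 further: 0% = DMSO low control and 100% = 2 mM sodium butyrate high control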
LXR ag 2: counter-screen for DAF-12 agonists: agonists of human LXR-beta. shares compounds with hgDAF12 agonist. 3,300 tested, under 10 active. HEK293 Gal4-LXR luciferase reporter, 24 h. activation, % at 6.8 µM;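 active means mean activation of the triplicate above a set limit carried over from the primary screen, none filed active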
Target sequence (P55055 whole entry, looked up, the tested form may be a part): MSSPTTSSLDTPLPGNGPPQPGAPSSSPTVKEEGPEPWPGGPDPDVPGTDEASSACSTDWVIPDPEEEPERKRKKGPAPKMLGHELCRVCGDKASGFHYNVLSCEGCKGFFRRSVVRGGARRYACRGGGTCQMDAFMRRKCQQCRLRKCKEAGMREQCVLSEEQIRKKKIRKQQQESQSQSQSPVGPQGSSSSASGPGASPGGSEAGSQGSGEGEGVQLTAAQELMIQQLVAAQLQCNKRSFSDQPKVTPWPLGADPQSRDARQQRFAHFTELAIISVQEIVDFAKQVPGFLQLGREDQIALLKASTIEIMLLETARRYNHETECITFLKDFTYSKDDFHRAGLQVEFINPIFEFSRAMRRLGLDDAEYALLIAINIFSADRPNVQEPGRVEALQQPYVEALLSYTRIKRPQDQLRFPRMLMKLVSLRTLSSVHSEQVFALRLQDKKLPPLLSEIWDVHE
Active calls of the source: *.

Results for Cc1oc(-c2ccc(-c3ccccc3)cc2)nc1CN1CCN(CC(=O)N(C)C)CC1 ?
AHR act: 14.2; ssDAF12 agonist: 0.4; hcDAF12 agonist: 6.5*; DAX1 inh-1: 2.6; hgDAF12 agonist: 14.8*; DAX1 inh-2: 1.4; hgDAF12 ag: 13.8*; LXR ag 2: 0.9

What do the screens show for `O=C(/C=C/c1ccc(-c2ccccc2)cc1)NC1=NCCS1`?
ssDAF12 agonist: -0.4; hcDAF12 agonist: 3.6; hgDAF12 agonist: 17.6*; hgDAF12 ag: 13.5*; LXR ag 2: 0.4

How did CCc1ccc(C(=O)Nc2cc(C)ccc2F)s1 do in these assays?
AHR act: 17.8; ssDAF12 agonist: -0.3; hcDAF12 agonist: 3.8; DAX1 inh-1: 1.1; hgDAF12 agonist: 16.1*; DAX1 inh-2: 0.8; hgDAF12 ag: 6.8; LXR ag 2: 0.3

Results for Cc1ccc(C2C(C(=O)c3cccs3)=C(O)C(=O)N2c2nnc(C)s2)cc1 (stereo not given) ?
AHR act: -6.2; ssDAF12 agonist: -1.5; hcDAF12 agonist: -1.1; DAX1 inh-1: 0.9; hgDAF12 agonist: -2.1; DAX1 inh-2: 0.7

What do the screens show for `COc1ccc2cc3c(N)c(C(=O)N4CCCC4)sc3nc2c1`?
AHR act: -13.1; ssDAF12 agonist: -1.3; hcDAF12 agonist: -1.4; DAX1 inh-1: 0.0; hgDAF12 agonist: 4.0

Results for CCCN1C(=O)c2cc(C(=O)NC3CCCCCC3)ccc2C1O (stereo not given) ?
AHR act: 9.0; ssDAF12 agonist: 0.2; hcDAF12 agonist: 3.3; DAX1 inh-1: 3.8*; hgDAF12 agonist: 17.6*; DAX1 inh-2: 2.0; hgDAF12 ag: 14.3*; LXR ag 2: 0.7

How did CC(C)(C)c1ccc(C(=O)NCc2ccccc2)cc1 do in these assays?
AHR act: 12.1; ssDAF12 agonist: -1.2; hcDAF12 agonist: 1.6; DAX1 inh-1: 1.6; hgDAF12 agonist: 10.0; DAX1 inh-2: 2.0

What do the screens show for `COc1cccc(NC(=O)CNc2cc(S(=O)(=O)N3CCOCC3)ccc2N2CCCC2)c1`?
AHR act: 1.9; ssDAF12 agonist: -0.5; hcDAF12 agonist: -1.0; DAX1 inh-1: -0.5; hgDAF12 agonist: 0.5; DAX1 inh-2: 0.1

Results for Cc1cccc(/C(N)=N/OC(=O)c2cccnc2)c1 ?
AHR act: -7.7; ssDAF12 agonist: 1.1*; hcDAF12 agonist: 4.8; DAX1 inh-1: 3.4; hgDAF12 agonist: 20.4*; DAX1 inh-2: 1.9; hgDAF12 ag: 11.3*; LXR ag 2: 0.6

Results for O=C(/C=C/c1ccnc2ccccc12)c1cccs1 ?
AHR act: 0.7; ssDAF12 agonist: -0.1; hcDAF12 agonist: 4.0; DAX1 inh-1: 2.5; hgDAF12 agonist: 13.9*; DAX1 inh-2: 0.6; hgDAF12 ag: 14.6*; LXR ag 2: 0.8

Results for CCn1c(O)c(/C=C2\C=Nc3ccccc32)sc1=O ?
AHR act: 75.6*; ssDAF12 agonist: -0.4; hcDAF12 agonist: 4.5; DAX1 inh-1: 2.0; hgDAF12 agonist: 14.0*; DAX1 inh-2: 2.2; hgDAF12 ag: 21.5*; LXR ag 2: 0.7

How did Cc1nn(Cc2c(F)c(F)c(F)c(F)c2F)c(C)c1NC(=O)c1cccc(COc2ccc(Cl)cc2)c1 do in these assays?
AHR act: -3.9; ssDAF12 agonist: -0.8; hcDAF12 agonist: 1.0; DAX1 inh-1: 1.2; hgDAF12 agonist: 15.0*; DAX1 inh-2: -1.1; hgDAF12 ag: 6.1; LXR ag 2: 0.3

What do the screens show for `CCC(=O)Nc1ccc2c(c1)C(=O)c1ccccc1C2=O`?
AHR act: 68.8*; ssDAF12 agonist: 0.8; hcDAF12 agonist: 6.4*; DAX1 inh-1: 3.8*; hgDAF12 agonist: 13.4*; DAX1 inh-2: 1.5; hgDAF12 ag: 16.2*; LXR ag 2: 0.8

Results for CS(=O)(=O)c1[nH]nc(-c2cccc(Cl)c2)c1C#N ?
AHR act: -0.2; ssDAF12 agonist: -0.8; hcDAF12 agonist: -0.1; DAX1 inh-1: 0.5; hgDAF12 agonist: -0.8

How did CC1(C(=O)NCc2cccc(Cl)c2)Cc2c(-c3ccc4c(c3)OCO4)ccnc2O1 (stereo not given) do in these assays?
ssDAF12 agonist: -0.8; hcDAF12 agonist: -1.1; DAX1 inh-1: -0.8; hgDAF12 agonist: 0.5

What do the screens show for `Cc1cccc(CSc2cn(CC(=O)N3CCOCC3)c3ccccc23)c1`?
AHR act: 26.2; ssDAF12 agonist: 0.3; hcDAF12 agonist: 4.3; DAX1 inh-1: 0.8; hgDAF12 agonist: 14.2*; DAX1 inh-2: 5.2*; hgDAF12 ag: 13.1*; LXR ag 2: 0.3

How did CC(C)(C)OC(=O)C[C@@H]1C/C=C\C[C@@H](CC(=O)N(CCO)Cc2ccccc2)C(=O)N2CCC[C@@H]2COC1=O do in these assays?
AHR act: -0.6; ssDAF12 agonist: -1.2; hcDAF12 agonist: -0.2; DAX1 inh-1: 0.2; hgDAF12 agonist: 1.6; DAX1 inh-2: 1.1

How did Nc1nc(N)nc(-c2ccc(Cl)c(Cl)c2)n1 do in these assays?
AHR act: -3.5; ssDAF12 agonist: -1.0; hcDAF12 agonist: -0.1; DAX1 inh-1: 1.4; hgDAF12 agonist: 21.3*; DAX1 inh-2: 4.0; hgDAF12 ag: 17.7*; LXR ag 2: 0.8

Results for C=CCN1[C@H](C)COc2cc(F)ccc2S1(=O)=O ?
ssDAF12 agonist: -0.6; hcDAF12 agonist: -1.2; DAX1 inh-1: 0.2; hgDAF12 agonist: 2.4

What do the screens show for `CCCCN(CCCC)S(=O)(=O)c1ccc(NC(=O)Cc2cccs2)cc1`?
AHR act: -2.4; ssDAF12 agonist: -2.1; hcDAF12 agonist: -3.9; DAX1 inh-1: -1.7; hgDAF12 agonist: -5.0; DAX1 inh-2: -1.3

What do the screens show for `O=C(O)c1cccc(NC2=C(Cl)C(=O)c3ccccc3C2=O)c1`?
ssDAF12 agonist: -0.7; hcDAF12 agonist: 2.9; DAX1 inh-1: 1.0; hgDAF12 agonist: 3.2; DAX1 inh-2: -1.1

How did CC(=O)C(/C=N/c1cc(-c2ccc(C)cc2)nn1-c1ccccc1)=C(\C)O do in these assays?
AHR act: -0.4; ssDAF12 agonist: 1.1*; hcDAF12 agonist: 5.6*; DAX1 inh-1: 3.5; hgDAF12 agonist: 19.2*; DAX1 inh-2: 1.3; hgDAF12 ag: 9.7; LXR ag 2: 0.5

How did O=C(NCC1CCCO1)c1cc(-c2ccccc2)on1 (stereo not given) do in these assays?
AHR act: 5.2; ssDAF12 agonist: 0.3; hcDAF12 agonist: 6.5*; DAX1 inh-1: 2.2; hgDAF12 agonist: 42.0*; DAX1 inh-2: 4.3*; hgDAF12 ag: 48.4*; LXR ag 2: 0.6
